Screen size: about 360,000 compounds; about 7,300 (2%) were called active. The sample holds actives, similar compounds and a random draw of the others, so the mix is not that of the screen. Rule as the data show it: active = inhibition above about 50%; inactive = the rest.
Test: inhibitors of TWEAK-Fn14 signaling, primary screen, luciferase reporter cells, uHTS (AID 1159606)
Settings: TWEAK-stimulated Fn14 reporter cells, luciferase luminescence, 8 h; at 10 µM; stronger effect = higher value

| Structure (SMILES) | inhibition |
| --- | --- |
| O=[N+]([O-])c1ccc(CN2CC(N3CCC(c4ccccc4)CC3)CS2(=O)=O)cc1 (stereo not given) | -12.9% (inactive) |
| CCC(=O)N(Cc1cc2ccccc2[nH]c1=O)c1ccc(OC)cc1 | -8.72% (inactive) |
| COc1cccc(CNC(=O)[C@@H]2CCCN2C(=O)[C@@H]2CCCN2C(=O)c2ccccc2)c1 | 17.3% (inactive) |
| O=C(O)CSCc1ccc(C(=O)O)o1 | -3.63% (inactive) |
| C=CCN(CC=C)C(=O)CN1C(=O)c2ccccc2C1=O | 15.1% (inactive) |
| COC(=O)N(C)C[C@@H]1OCc2cnnn2CCCC(=O)N([C@@H](C)CO)C[C@@H]1C | 19.1% (inactive) |
| O=C(Cc1ncc(C(F)(F)F)cc1Cl)Nc1cccc(Br)c1 | 6.6% (inactive) |
| Cc1nnc(OCC(=O)NCCC2=CCCCC2)c2ccccc12 | 8.22% (inactive) |
| CN(Cc1ccccc1)C(=O)[C@@H]1CCCN1C(=O)[C@@H]1CCCN1C(=O)c1c(F)cccc1F | 12.3% (inactive) |
| CCOC(=O)c1c(NC(=S)NC(=O)/C=C/c2cccs2)sc(C)c1C | 20.2% (inactive) |
| O=C1C2C3C=CC(C3)C2C(=O)N1c1ccc(-c2nc3ccccc3c(=O)o2)cc1 (stereo not given) | -0.15% (inactive) |
| O=c1c2c(nc3cc(-c4cccc(Cl)c4)[nH]n13)CCCC2 | 75.5% (active) |
| CC1=CC=CC2=N/C(=N\S(=O)(=O)c3ccc(F)cc3F)c3ccccc3CN12 | -4.26% (inactive) |
| O=C(Nc1nnc(-c2ccc(F)cc2)s1)c1c(F)cccc1Cl | 5.11% (inactive) |
| CC(C)OC(=O)c1ccc(NCc2cc(O)ccc2O)cc1Cl | 102% (active) |
| CN(Cc1ccc(F)cc1)C(=O)CN1C(=O)c2ccccc2S1(=O)=O | 7.88% (inactive) |
| CC(=O)NC(C(=O)NCC(N)=O)C(C)C (stereo not given) | -1.22% (inactive) |
| CC1=NN(c2cccc(Cl)c2)C(=O)C12CC(C)=C(C)CS2 (stereo not given) | -6.06% (inactive) |
| COc1ccc(C(=O)NC2CCCc3c2cnn3-c2cccc(C)c2C)c(OC)n1 (stereo not given) | 57.5% (active) |
| COc1ccccc1C(=O)NCCn1cc(SCC(=O)NCc2ccco2)c2ccccc21 | 8.15% (inactive) |

| Structure (SMILES) | inhibition |
| --- | --- |
| O=C1CC(c2ccccc2)C(c2ccccc2)=NN1 (stereo not given) | -8.4% (inactive) |
| COc1ccc(C=C(C#N)C#N)c(CSc2ccccn2)c1 | 9.11% (inactive) |
| Cc1ccc(S(=O)(=O)NCC(C)NS(C)(=O)=O)cc1 (stereo not given) | 4.2% (inactive) |
| O=S1(=O)C[C@@H](N2CCN(CCO)CC2)[C@H](COCc2ccccc2)N1 | 7.64% (inactive) |
| Cc1cccc(NC(=O)c2ccc(S(=O)(=O)N(C)c3ccccc3)cc2)n1 | 31.6% (inactive) |
| N/C(=N\OC(=O)Cc1ccc([N+](=O)[O-])cc1)c1ccccn1 | 69.1% (active) |
| Brc1ccccc1/C=N/Nc1nc2ccccc2o1 | -8.62% (inactive) |
| CCOCCCN(C)C1CCN(C(=O)c2oc3ccccc3c2NC(=O)Cc2cccc([N+](=O)[O-])c2)CC1 | -1.52% (inactive) |
| Cc1ccc(OCCCC(=O)Nc2ccc(N3CCOCC3)cc2)cc1 | 4.69% (inactive) |
| CCOc1ccc(C(=O)NC(=S)Nc2ccc(N3CCOCC3)c(Cl)c2)cc1[N+](=O)[O-] | 62.8% (active) |
| COc1cc(NC(=O)c2ccccc2NS(=O)(=O)c2ccc(Cl)s2)cc(OC)c1 | 72.6% (active) |
| C=C(C)C(=O)O[C@H]1C/C(C)=C\C(=O)/C=C(\C)[C@H](O)[C@@H]2OC(=O)C(=C)[C@@H]21 | 68.2% (active) |
| CC(=O)N1CCCc2cc(S(=O)(=O)N3CCCC(C(=O)N4CCN(c5cccc(Cl)c5)CC4)C3)ccc21 (stereo not given) | 87.5% (active) |
| O=C(/C=C/Sc1ncn[nH]1)c1ccc(Cl)cc1 | 46.2% (inactive) |
| CSc1nc(-c2ccccc2)nc(C(Cl)Cl)n1 | 65.2% (active) |
| COc1cccc(CNc2nc(NCc3ccccc3OC)nc3ccsc23)c1 | 63.1% (active) |
| COCCNC(=O)c1cc2c(Br)ccc(Br)c2nc1N | 2.81% (inactive) |
| COc1ccc(-c2cc(C(=O)N(C)Cc3ccc(OC)c(OC)c3OC)c3ccccc3n2)cc1OC | 19.7% (inactive) |
| Clc1ccc(-c2cc(-c3ccccn3)on2)c(Cl)c1 | 83.2% (active) |
| COc1ccc2cc(CCl)c(Cl)nc2c1 | 3.18% (inactive) |

| Structure (SMILES) | inhibition |
| --- | --- |
| C[C@H](NC(=O)[C@@H]1CCCN1C(=O)[C@@H]1CCCN1C(=O)c1ccccc1)c1ccccc1 | -2.63% (inactive) |
| CCNC(=O)c1cc2c(c(-c3cccc(-c4cncnc4)c3)n1)[C@H](CCO)N(C(C)=O)C2 | -9.64% (inactive) |
| O=C(NCc1ccccc1)[C@@H]1CSC2c3ccccc3C(=O)N21 (stereo not given in full) | 8.08% (inactive) |
| Cc1ccc(NC(=O)c2cc([N+](=O)[O-])ccc2Cl)c(O)c1 | 2.69% (inactive) |
| O=C(O)Cc1ccc(NCc2ccccc2Cl)cc1 | 22.4% (inactive) |
| CC(C)C[C@H]1CNC(=O)C(=O)N1C[C@@H]1CCCN1C[C@H](Cc1ccccc1)N1C[C@H](CC(C)C)N(CC2CCCCCC2)C(=O)C1=O | 5.6% (inactive) |
| O=C(CC[C@H]1O[C@@H](n2ccc(=O)[nH]c2=O)[C@H](O)[C@@H]1O)N[C@H](Cc1ccccc1)C(=O)NCc1ccco1 | 10.1% (inactive) |
| O=C(Cc1ccccc1)NNC1CC(=O)N(c2ccc(Br)cc2)C1=O (stereo not given) | 12.9% (inactive) |
| O=c1c(/C=N/O)coc2ccc(Cl)cc12 | -3.08% (inactive) |
| Cc1ccc(-c2nc(C#N)c(NCCCn3ccnc3)o2)cc1 | -18.1% (inactive) |
| CCOc1ccc(NC(=S)N2CCC(NC(=O)c3ccccc3)CC2)cc1 | -4.25% (inactive) |
| OC[C@@H]1CN(Cc2ccc(F)cc2)C[C@H](n2cnc3c(NC4CCCC4)ncnc32)O1 | 0.72% (inactive) |
| O=C1NC[C@H](CCCCN2CCN(CCc3ccccc3)C(=O)C2=O)N(CC2CCCCC2)C1=O | -2.45% (inactive) |
| C(=N\Nc1ccc2ccccc2n1)/c1ccc2c(c1)OCO2 | 86.3% (active) |
| CCN1CCN(CCNC(=O)c2ccc3c(c2)NC(=O)/C(=C\c2cccc(Cl)c2)S3)CC1 | -66.6% (inactive) |
| O=C(OCC(=O)N1CCN(C(=O)c2ccco2)CC1)c1c(Cl)cccc1Cl | 3.09% (inactive) |
| COc1ccc(CNC(=O)c2c[nH]c3c(OC)cc(OC)cc3c2=O)cc1 | -46.6% (inactive) |
| COc1ccc(CN2C(=O)C(CC(=O)NC3CCCCC3)CC(C(=O)N3CCOCC3)=C2C)cc1 (stereo not given) | -7.48% (inactive) |
| O=C(NNC(=O)c1ccc(-n2cncn2)c([N+](=O)[O-])c1)c1ccccc1 | 2.77% (inactive) |
| CCC1(CC)NC(=O)N(CC(=O)OCC(=O)c2cc(C)c(C)cc2C)C1=O | -7.64% (inactive) |

Reference: PubChem BioAssay AID1159606 (Sanford-Burnham Center for Chemical Genomics, 2016)
